High-throughput results (PubChem)
An excerpt weighted towards active compounds, which were near 8.7% of everything screened.
JMJD2A Tudor inh: blocks the human JMJD2A Tudor domain. Potency, µM (highest dose often 114 µM), for inactives: at the top dose activity change, negative = inhibition, usual class: inhibitors. 390,000 tested, 4.4% active. AlphaScreen JMJD2A-Tudor / H3K4me3 peptide binding. O75164. AID 504339; further: on the % scale 0 is the no-effect control and ±100 the full control effect; nearly all actives have a fitted effect of over 50% in size
Target sequence (O75164 whole entry, looked up, the tested form may be a part): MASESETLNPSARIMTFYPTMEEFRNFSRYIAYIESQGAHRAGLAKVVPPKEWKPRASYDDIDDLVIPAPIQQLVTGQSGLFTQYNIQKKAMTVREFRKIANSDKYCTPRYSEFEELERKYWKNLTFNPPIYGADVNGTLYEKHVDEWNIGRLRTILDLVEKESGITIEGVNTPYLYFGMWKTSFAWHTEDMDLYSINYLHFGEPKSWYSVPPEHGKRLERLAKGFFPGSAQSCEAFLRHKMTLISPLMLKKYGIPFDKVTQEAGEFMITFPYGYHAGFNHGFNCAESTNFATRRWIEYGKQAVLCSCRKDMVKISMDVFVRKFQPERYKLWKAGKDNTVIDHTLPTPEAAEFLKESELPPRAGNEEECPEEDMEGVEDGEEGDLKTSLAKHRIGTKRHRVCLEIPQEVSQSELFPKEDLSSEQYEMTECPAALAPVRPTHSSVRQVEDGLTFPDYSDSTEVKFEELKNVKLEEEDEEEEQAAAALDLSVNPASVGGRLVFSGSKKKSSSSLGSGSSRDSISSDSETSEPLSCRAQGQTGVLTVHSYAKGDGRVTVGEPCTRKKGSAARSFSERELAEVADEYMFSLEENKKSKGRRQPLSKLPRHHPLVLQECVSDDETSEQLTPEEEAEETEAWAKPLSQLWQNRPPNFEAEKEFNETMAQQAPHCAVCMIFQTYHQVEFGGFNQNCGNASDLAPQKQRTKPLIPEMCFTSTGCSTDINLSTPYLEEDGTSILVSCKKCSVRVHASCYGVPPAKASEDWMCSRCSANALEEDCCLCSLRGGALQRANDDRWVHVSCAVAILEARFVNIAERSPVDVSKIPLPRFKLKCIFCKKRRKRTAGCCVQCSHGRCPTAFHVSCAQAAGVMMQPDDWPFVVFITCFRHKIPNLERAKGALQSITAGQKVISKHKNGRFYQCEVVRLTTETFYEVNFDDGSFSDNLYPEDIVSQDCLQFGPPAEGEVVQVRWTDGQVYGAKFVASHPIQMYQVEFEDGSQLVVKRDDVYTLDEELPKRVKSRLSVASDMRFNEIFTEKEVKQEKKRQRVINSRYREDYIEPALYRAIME
HP1b chromo inh: blocks HP1-beta chromodomain binding to methylated histone tails. P83916. AlphaScreen HP1-beta / biotin-H3K9me3 peptide binding. Potency, µM (highest dose often 114 µM), without a hit: at the highest dose activity change, negative = inhibition, hits mostly inhibitors. 390,000 tested, 0.56% active; further: nearly all actives have a fitted effect of over 70% in size
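HP1-beta protein (50 nM final) preincubated 30 min at room temperature with biotinylated H3(1-18)K9me3 peptide (50 nM) in PBS pH 7.4, 0.01% Tween-20, then compound added for 30 min. AlphaScreen streptavidin donor/nickel chelate acceptor beads (10 ug/mL final), 30 min dark, luminescence read.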
BAZ2B block: inhibitors of human BAZ2B bromodomain; Potency, µM (titrated, usually from 114 µM), inactives show top-dose activity change, negative = inhibition, most hits filed as inhibitors; AlphaScreen BAZ2B-H3K14Ac peptide displacement; AID 504333; Q9UIF8; 360,000 tested, 4.4% active; further: on the % scale 0 is the no-effect control and ±100 the full control effect; nearly all actives have a fitted effect of over 60% in size
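Protein-peptide AlphaScreen: BAZ2B 50 nM, b-H3K14Ac 50 nM, 1x PBS pH 7.4 + 0.01% Tween-20. Preincubation 30 min RT; cpd 30 min RT (top 110 uM); beads 20 min RT, light-protected.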
ALOX12 inh: blocks human arachidonate 12S-lipoxygenase | Potency, µM (titrated, usually from 108 µM), for inactives: top-dose activity change, negative = inhibition, usual class: inhibitors | purified 12hLO, xylenol orange hydroperoxide absorbance | 580,000 tested, 1.1% active | AID 1671190 | P18054; further: on the % scale 0 is the no-effect control and ±100 the full control effect
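Purified human 12hLO (150 nM final) in 25 mM Hepes, 0.01% Triton X-100, pH 7.0 was preincubated 15 min at room temperature with compound. Then 40 uM arachidonic acid was added, 30 min. Hydroperoxide was read by Fe-XO absorbance ratio 573/405 nm.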
G9a block: G9a (human) methyltransferase inhibition; Q96KQ7; G9a H3K9 monomethylation, AlphaScreen, 2 h; Potency, µM (highest dose often 102 µM), for inactives: top-dose activity, negative = inhibition, most hits filed as inhibitors; 350,000 tested, 8.8% active; AID 504332; further: on the % scale 0 is the no-effect control and ±100 the full control effect; nearly all actives have a fitted effect of over 75% in size
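AlphaScreen detection with an anti-monomethyl H3K9 antibody quantified product after a 2 h room-temperature reaction containing 500 nM biotinylated H3K9 peptide, 20 µM SAM and 20 nM enzyme, which had been preincubated 15 min with compound.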
Sfp PPTase inh: inhibitors of Bacillus subtilis Sfp phosphopantetheinyl transferase | Q9F4F7 | Biochemical Sfp PPTase activity, qHTS | Potency, µM, inactives show largest response in the series, negative = inhibition, most hits filed as inhibitors | 310,000 tested, 3.5% active;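 further: the enzyme is Sfp with the accession as filed and its product quenches rhodamine fluorescence; 0% = enzyme reaction without inhibitor and -100% = no enzyme wells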
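Fluorescence-quenching assay with 15 nM Sfp, 5 uM rhodamine-CoA and 12.5 uM BHQ-2-labelled ybbR peptide in pH 7.6 Hepes/MgCl2 buffer. Enzyme was pre-incubated with compound for 15 min at room temperature. Rate was taken from the 30-min fluorescence change (525/598 nm).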
* hit, by the source's call; ? = inconclusive; / = no result given; [ ] = dose if it differs, or a comment. The call rests on the fitted dose curve; in most records, active means well fitted curve in the direction sought with a large enough effect; inconclusive means small, poorly fitted or top-dose-only effect, or another doubt; inactive means no such curve, though single readings can be large; an effect the other way counts as inactive or inconclusive. Potency means the concentration at half of the fitted maximal effect.

SMILES	JMJD2A Tudor inh	HP1b chromo inh	BAZ2B block	ALOX12 inh	G9a block	Sfp PPTase inh
CCN(C(=O)c1cccs1)c1cccc(C)c1	/	/	/	1.7%	/	/
CC(=O)N1C[C@@H]2CCCN3CCC[C@@H]([C@H]23)[C@H]1CCCC(=O)NCCN(C)C1CCCCC1	/	/	/	79.1%	/	/
CCOc1ccc(S(=O)(=O)NC(Cc2cnc[nH]2)C(=O)O)cc1 (configuration not stated)	15.8µM*	-5.0%	-13.5%	-6.0%	50.1µM*	5.7%
CCOC(=O)c1sc(NC(=O)c2ccc(OC(C)=O)cc2)nc1C	0.0%	21.9%	-17.7%	-2.6%	0.0%	18.3%
CCNC(=O)/C=C/c1ccc(OC)cc1	/	/	/	26.4%	/	/
CCOC(=O)/C(=C\c1ccccc1)C(=O)c1cc(C(C)=O)c(Nc2ccccc2)s1	-12.3%	14.5%	-7.1%	-0.3%	?	-6.6%
COc1ccc(CCNC(=O)COC(=O)Cn2cnc3ccccc3c2=O)cc1	-7.7%	53.2%	-1.0%	0.0%	7.3%[12.7 µM]	21.9%
O=C(N/N=C/C=C/c1ccco1)c1ccncc1	79.4µM*	?	8.2%	233.1%	/	56.2µM*
Oc1ccccc1CN1CCN(C(O)(c2ccccc2)c2ccccc2)CC1	-16.7%	2.4%	50.1µM*	?	35.5µM*	-7.7%
COc1cc(CN2CCN(C(=O)c3cccc4ccccc34)CC2)cc(OC)c1O	22.4µM*	?	50.1µM*	?	6.31µM*	-29.0%
Brc1ccc2c(c1)OCCOCCOc1cc(Br)ccc1OCCOCCOCCO2	2.9%	61.0%	-0.6%	/	19.0%[59 µM]	8.1%
C/C=C/Cn1c(SCc2ccc(Cl)cc2)nc2c1c(=O)[nH]c(=O)n2C	4.1%	6.9%	1.4%	?	44.7µM*	0.7%
CN1CCN(c2ccc(NC(=O)c3cccc(OCc4ccccc4)c3)cc2)CC1	?	-3.6%	?	0.0%	15.8µM*	-14.7%
CC(=O)Oc1ccccc1C(=O)Nc1ccc2c(c1)CN(Cc1ccc(Cl)cc1)C(=O)C(C)O2 (configuration not stated)	/	/	/	8.4%	/	/
S=C(Nc1ccc(Oc2ccc(NC(=S)NC3CCCCC3)cc2)cc1)NC1CCCCC1	-3.2%	-6.6%	-25.3%	11.2µM*	12.2%[59 µM]	18.5%
CN(C(=O)CSc1n[nH]c(N)n1)C1CCCCC1	-17.8%	8.0%	/	148.3%	/	/
NC(=S)NC1CCS(=O)(=O)C1 (configuration not stated)	10.0%	38.7%	8.8%	4.8%	-2.7%	15.1%
O=C(Nc1cccc(F)c1)c1ccc(-c2ccccc2C(F)(F)F)o1	/	/	2.1%	?	44.7µM*	-12.8%
Cn1ccc2ccc(C(=O)N3CCN(CCOc4ccccc4)CC3)cc21	/	/	/	22.3%	/	/
CCOC(=O)c1ccc(N/N=C/c2cc(Br)cc([N+](=O)[O-])c2O)cc1	10µM*	?	?	?	0.562µM*	17.9%
Cn1ccnc1CN1C[C@@H]2C[C@H]1C(=O)N(Cc1cccnc1)c1ccccc1O2	/	/	/	45.7%[176 µM]	/	/
CNCc1cccc(Oc2ccccc2)c1	/	/	/	6.2%[12.5 µM]	/	/
CCN(CC)S(=O)(=O)c1cccc(C(=O)NCCCn2ccnc2)c1	-3.8%	33.2%	-25.6%	-6.1%	56.2µM*	9.8%
O=C(Nc1nc(-c2ccccn2)cs1)c1ccc(-c2ccccc2F)o1	?	38.9%	79.4µM*	79.8%	43.1%[12.7 µM]	/
Cc1ncc(CO)c2c1OC(C)(C)OC2	-13.4%	20.1%	10.1%	-22.6%	-1.6%	4.0%
Cc1ccc(OCC(=O)NCCCNC(=O)c2ccncc2)cc1	-17.7%	-3.8%	10.1%	6.6%	31.6µM*	-0.6%
Cc1nc(NC(=O)C(Cl)Cl)sc1C(=O)N(C)C	79.4µM*	9.7%	?	?	?	-24.9%
COc1ccc(OC)c(CNc2nc3ccccc3n2CCN2CCCCC2)c1	?	-7.3%	-38.9%	-20.3%	?	79.4µM*
CCOC(=O)c1c(NC(=O)c2cccnc2Cl)sc(C(=O)N(C)C)c1C	-12.8%	-11.0%	0.2%	-23.2%	25.1µM*	20.3%
O=C(CC1C=CCC1)N(Cc1ccco1)C1CC1 (configuration not stated)	/	/	/	-28.9%	/	/
